Records with an inconclusive call do not appear. Activity calls are given as the source filed them. The call rests on the fitted dose curve; in most records, active means well fitted cell-killing curve with a large enough effect; inconclusive means small, poorly fitted or top-dose-only effect, or effect the other way; inactive means no such curve, though single readings can be large or run the other way. Residues, ends and D or L forms follow the SMILES beside them. *: point of attachment. Cbz = O=C(OCc1ccccc1)*
assay: Quantitative High-Throughput drug screen in 47 multiple myeloma cell lines against the NCATS MIPE library collection: ARP1_JJKsccF8 cell viability assay (AID 1918928; further: nearly all actives have a fitted effect of over 40% in size); conditions: ARP1 myeloma cells viability, CellTiter-Glo ATP, 48 h; series mostly up to 45.8 µM; viability: at the top concentration
Source text: PI: Beverly A. Mock Ph.D.
Laboratory of Cancer Biology and Genetics,
Center for Cancer Research, National Cancer Institute,
National Institute of Health, Bethesda, Maryland
Drug resistance and disease progression are common in multiple myeloma (MM) patients, underscoring the need for new therapeutic combinations. […] We hypothesized that effective combinations would reduce MYC expression and enhance p16 activity. […] These preclinical data identify potentially useful drug combinations for evaluation in drug-resistant MM and reveal potential mechanisms of combined drug sensitivity.
Described herein is the primary MIPE qHTS used to cherrypick compounds. Validated compounds were then further tested for potential synergistic activiy.
[1] Peat TJ, Gaikwad SM, Dubois W, Gyabaah-Kessie N, Zhang S, Gorjifard S, Phyo Z, Andres M, Hughitt VK, Simpson RM, Miller MA, Girvin AT, Taylor A, Williams D, D'Antonio N, Zhang Y, Rajagopalan A, Flietner E, Wilson K, Zhang X, Shinn P, Klumpp-Thomas C, McKnight C, Itkin Z, Chen L, Kazandijian D, Zhang J, Michalowski AM, Simmons JK, Keats J, Thomas CJ, Mock BA. Drug combinations identified by high-throughput screening promote cell cycle transition and upregulate Smad pathways in myeloma. Cancer Lett. 2023 Aug 1;568:216284. doi: 10.1016/j.canlet.2023.216284. Epub 2023 Jun 24. PMID: 37356470; PMCID: PMC10408729.
SEQUENCE No. (e.g., 1, 2, 3, etc.); […] (e.g., Cells, Incubation, Reagent, etc.); VALUE and DESCRIPTION.
1; Cells; 5 uL; white, solid bottom 1536-well Greiner assay plate.
2; Compounds; 23 nL; Kalypsis pin tool (Wako USA) equipped with a 1536-well pin head to transfer to the assay plates.
3; Incubation; 48 hours; 37C incubation.
4; Reagent;5uL; CellTiter Glo (Promega).
5; Detector; 425V; Luminescence; Viewlux PerkinElmer.
NOTES (numbers refer to Sequence numbers above)
1. The cell-based screening methods employed in this study were like those previously published. Briefly, the corresponding myeloma cell lines were screened in 1,536-well plates with 500 cells, 5-uL per well for inhibition of cell viability (assessed by measuring ATP levels with CellTiterGlo).
2. NCATS MIPE 4.0 library of approved and investigational drugs were added using the Kalypsis pin tool. Wells treated with DMSO only for 100% viability and media only cells for 0% viability were used as controls.
3. The assay plates were covered and incubated for 48 hours in a 37C, 5% CO2 incubator with controlled humidity.
4. After 48 hours, CellTilter-GloTM luminescent substrate mix (Promega) reagent was added to the assay plate and plates we incubated for 5 min at room temperature.
5. Signal was measured as median relative luminescence units on a ViewLux (PerkinElmer) multiplate reader.
[1] Heske CM, Davis MI, Baumgart JT, Wilson K, Gormally MV, Chen L, Zhang X, Ceribelli M, Duveau DY, Guha R, Ferrer M, Arnaldez FI, Ji J, Tran HL, Zhang Y, Mendoza A, Helman LJ, Thomas CJ. Matrix Screen Identifies Synergistic Combination of PARP Inhibitors and Nicotinamide Phosphoribosyltransferase (NAMPT) Inhibitors in Ewing Sarcoma. Clin Cancer Res. 2017 Dec 1;23(23):7301-7311. doi: 10.1158/1078-0432.CCR-17-1121. Epub 2017 Sep 12. PMID: 28899971; PMCID: PMC6636827.
Potency means the concentration at half of the fitted maximal effect.

Row | Structure (SMILES) | Potency | viability
1 | COc1ccc(Nc2cc(-c3cnc(N)nc3)nc(N3CCOCC3)n2)cn1 | 0.469 µM (active) | 
2 | COc1ccc(C(C)=O)c(O)c1 |  | 79.1% (inactive)
3 | N#CC(=C(O)c1ccc(Cl)cc1Cl)c1nc2cc(Cl)ccc2c(=O)[nH]1 |  | 110% (inactive)
4 | C#C[C@]1(O)CC[C@@H]2[C@@H]3CCc4cc(O)ccc4[C@H]3CC[C@@]21C | 23.5 µM (active) | 
5 | CC(C)N1[N]C(=C2C=c3cc(O)ccc3=N2)c2c(N)ncnc21 | 0.0833 µM (active) | 
6 | Nc1ccn(C[C@@H](CO)OCP(=O)(O)O)c(=O)n1 |  | 116% [at 23.2 µM] (inactive)
7 | C[C@@H](Cc1cc2c(c(C(N)=O)c1)N(CCCO)CC2)NCCOc1ccccc1OCC(F)(F)F |  | 84% (inactive)
8 | C#CCC(Cc1cnc2nc(N)nc(N)c2n1)c1ccc(C(=O)N[C@@H](CCC(=O)O)C(=O)O)cc1 (stereo not given in full) | 0.0469 µM (active) | 
9 | Cc1noc(-c2ccc(CSCCC(=O)O)cc2)c1NC(=O)OC(C)c1ccccc1Cl (stereo not given) |  | 107% (inactive)
10 | Cc1ccc([N+](=O)[O-])cc1S(=O)(=O)N(C)N=Cc1cnc2ccc(Br)cn12 | 0.0264 µM (active) | 
11 | C=CC1=C(C(=O)O)N2C(=O)[C@@H](NC(=O)C(=NO)c3csc(N)n3)[C@H]2SC1 |  | 114% (inactive)
12 | CC(C=CC1=C(C)CCCC1(C)C)=CC=CC(C)=CC(=O)Nc1ccc(O)cc1 | 19.1 µM (active) | 
13 | CCOC(=O)[C@@H](N)Cc1ccc(-c2cc(O[C@H](c3ccc(Cl)cc3-n3ccc(C)n3)C(F)(F)F)nc(N)n2)cc1 | 14.8 µM (active) | 
14 | O=C(O)[C@H](CC(=O)N1C[C@@H]2CCCC[C@H]2C1)Cc1ccccc1 |  | 119% (inactive)
15 | COc1cc(C(C)C)c(Oc2cnc(NC(CO)CO)nc2N)cc1I |  | 113% (inactive)
16 | COc1cc(OC)c(C=CS(=O)(=O)Cc2ccc(OC)c(NCC(=O)O)c2)c(OC)c1 | 0.372 µM (active) | 
17 | CC(=O)N[C@H]1[C@@H]([C@H](O)[C@H](O)CO)OC(C(=O)O)=C[C@@H]1N=C(N)N |  | 109% (inactive)
18 | CC[C@]12C=CCN3CC[C@@]4(c5cc([C@@]6(C(=O)OC)C[C@H]7C[C@@H](C(C)(F)F)CN(Cc8c6[nH]c6ccccc86)C7)c(OC)cc5N(C)[C@H]4[C@@](O)(C(=O)OC)[C@H]1OC(C)=O)[C@@H]32 | 0.0047 µM (active) | 
19 | O=C(O)C[C@H](O)C[C@H](O)C=Cc1c(C2CC2)nc2ccccc2c1-c1ccc(F)cc1 | 13.2 µM (active) | 
20 | CN(N=O)C(=O)N[C@H]1C(O)OC(CO)[C@@H](O)[C@H]1O (stereo not given in full) |  | 88.3% (inactive)

Row | Structure (SMILES) | Potency | viability
21 | CC(=O)NCC(=O)N1[C@H]2CC[C@H]1c1cc(Nc3ncc(C(F)(F)F)c(NC4CCC4)n3)ccc12 | 4.69 µM (active) | 
22 | Nc1nc(=O)n([C@H]2CSC(CO)O2)cc1F (stereo not given in full) |  | 101% (inactive)
23 | CC(=O)OCC(=O)[C@@]1(O)CC[C@H]2[C@@H]3CCC4=CC(=O)CC[C@]4(C)[C@@H]3C(=O)C[C@@]21C |  | 91.7% (inactive)
24 | C[C@@]12C(=O)OC(=O)[C@@]1(C)C1CCC2O1 | 0.833 µM (active) | 
25 | CC(C)(O)Cn1c(NC(=O)c2ccc(-c3cn[nH]c3)s2)nc2cc(CN3CCOCC3)ccc21 | 1.18 µM (active) | 
26 | C=Cc1c(C)c2cc3nc(cc4[nH]c(cc5nc(cc1[nH]2)C(C)=C5CCC(=O)O)c(CCC(=O)OC)c4C)[C@@]1(C)C3=CC=C(C(=O)OC)[C@H]1C(=O)OC | 0.743 µM (active) | 
27 | C=C1C(=O)O[C@H]2[C@@H]1CCC(C)=CCC[C@@]1(C)O[C@@H]21 | 4.69 µM (active) | 
28 | CC(C)n1cnc2c(NCCc3ccc(O)cc3)nc(-c3csc4ccccc34)nc21 | 14.8 µM (active) | 
29 | CCc1c(O)cc(O)c(C(=O)c2ccc(OCCN3CCOCC3)c(OC)c2)c1CC(=O)N(CCOC)CCOC | 1.48 µM (active) | 
30 | Oc1cc2c(cc1O)C1c3ccc(O)c(O)c3OCC1(O)C2 (stereo not given) |  | 90.2% (inactive)
31 | COc1ccc(S(=O)(=O)Nc2cccnc2Nc2ccc(O)cc2)cc1 | 0.059 µM (active) | 
32 | CC[C@H]1OC(=O)[C@H](C)[C@@H](O[C@H]2C[C@@](C)(OC)[C@@H](O)[C@H](C)O2)[C@H](C)[C@@H](O[C@@H]2O[C@H](C)C[C@H](N(C)C)[C@@H]2O)[C@](C)(OC)C[C@@H](C)C(=O)[C@H](C)[C@@H](O)[C@]1(C)O |  | 112% (inactive)
33 | C[C@@H]1C(=O)O[C@H]2CC34[C@H]5C[C@@H](C(C)(C)C)C36[C@H](OC(=O)[C@@H]6O)O[C@@]4(C(=O)O5)[C@]21O (stereo not given in full) |  | 101% (inactive)
34 | CC(C)C[C@@H](C=O)NC(=O)[C@H](CC(C)C)NC(=O)[C@H](CC(C)C)NC(=O)OCc1ccccc1 (Cbz-Leu-Leu-Leu-aldehyde) | 0.332 µM (active) | 
35 | CC(=O)N1CCN(c2ccc(OCc3nn(C)c(C)c3-c3cccc4c(CCCOc5cccc6ccccc56)c(C(=O)O)n(Cc5cccnc5)c34)cc2)CC1 | 10.5 µM (active) | 
36 | NC(=O)c1ncn([C@@H]2O[C@H](CO)[C@@H](O)[C@@H]2O)c1N |  | 100% (inactive)
37 | Cc1ccc(O)c(C(CCN(C(C)C)C(C)C)c2ccccc2)c1 (stereo not given) |  | 98.7% (inactive)
38 | C[C@H](CCC(=O)O)[C@H]1CC[C@H]2[C@@H]3[C@H](O)C[C@@H]4C[C@H](O)CC[C@]4(C)[C@@H]3CC[C@]12C |  | 116% (inactive)
39 | CCc1nc(-c2cccc(C)c2)c(-c2ccnc(NC(=O)c3ccccc3)c2)s1 | 11.8 µM (active) | 
40 | C=CC(=O)Nc1cccc(Nc2nc(NC3CCC(N(C)C)CC3)nc3c2ncn3C(C)C)c1 (stereo not given) | 0.743 µM (active) | 

Reference: PubChem BioAssay (NCATS)
